# Screening data: PubChem BioAssay, National Center for Advancing Translational Sciences (NCATS)
# DRD3 agonist – activates the human D3 dopamine receptor | hit rate 0.58% among 410,000 | max activation, % | P35462 | D3R DiscoveRx beta-arrestin cells, luminescence, 90 min; in the data active = max activation above about 30%; note: 0% is about no effect
# Target sequence (P35462 whole entry, looked up): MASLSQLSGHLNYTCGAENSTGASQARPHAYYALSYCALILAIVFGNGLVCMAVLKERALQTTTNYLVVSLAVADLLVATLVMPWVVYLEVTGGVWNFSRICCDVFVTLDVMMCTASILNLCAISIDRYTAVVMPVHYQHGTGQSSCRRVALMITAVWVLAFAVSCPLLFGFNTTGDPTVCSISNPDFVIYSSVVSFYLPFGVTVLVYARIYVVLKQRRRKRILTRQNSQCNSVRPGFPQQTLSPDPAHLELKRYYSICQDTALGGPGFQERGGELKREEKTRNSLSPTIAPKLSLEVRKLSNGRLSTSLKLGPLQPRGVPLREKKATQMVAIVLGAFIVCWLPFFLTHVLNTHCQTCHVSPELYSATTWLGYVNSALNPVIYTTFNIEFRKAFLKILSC
#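 Agonist-mode cell screen: cells plated at 1500/well and incubated overnight at 37 °C, then exposed to library compounds for 90 min at 37 °C. Detection reagent was added for 30–60 min at room temperature, and luminescence was read.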
# ClpP mod – qHTS Assay for Activators of ClpP; purified B. subtilis ClpP, FRET peptide cleavage, 20 min; Potency, µM (top dose mostly 57.5 µM), without a hit: at the highest dose activity change, negative = active; AID 651965, 2013; hit rate 1.9% among 340,000; active = well fitted falling curve with a large enough effect; inconclusive = small, poorly fitted or top-dose-only effect; inactive = no such curve, though single readings can be large or run the other way; note: potency is the fitted concentration of half-maximal effect; the source files actives as falling curves though it sought activators and does not explain the sign; nearly all actives have a fitted effect of over 65% in size
# Target sequence (P80244 whole entry, looked up): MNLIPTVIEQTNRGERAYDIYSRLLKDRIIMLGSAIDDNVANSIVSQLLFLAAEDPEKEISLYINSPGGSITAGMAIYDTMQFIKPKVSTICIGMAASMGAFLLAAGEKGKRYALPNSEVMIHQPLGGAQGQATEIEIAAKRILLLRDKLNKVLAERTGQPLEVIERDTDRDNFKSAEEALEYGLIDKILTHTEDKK
#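 ClpP 10 microg/mL final, pH 8 Tris/KCl buffer with BSA, glycerol, Tween-20; compound pinned in; FRET-FV substrate; RT 20 min; Ex320/Em430; ΔFRET vs ADEP 5.8 microM, DMSO, no enzyme.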
# IL-1B inflam inh – inhibitors of inflammasome signaling (IL-1 beta secretion); AID 743279; THP-1 LPS/ATP IL-1B secretion, AlphaLISA, 16 h; hits give low values; hit rate 4.7% among 360,000; activity change, % at 57.5 µM; in the data active = activity change below about -50%; inconclusive = mostly about -30% to -49%; note: % is set by controls: 0 for no effect and ±100 for the full control effect
#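 THP-1 cells pretreated 1 hr with compounds (up to 57.5 uM final), then stimulated with LPS (250 ng/mL final) plus ATP (1.25 mM final); secreted IL-1B measured by AlphaLISA after 16 hr, decreased signal indicating inhibition.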
# TDP1 cell noCPT – qHTS for Inhibitors of human tyrosyl-DNA phosphodiesterase 1 (TDP1): qHTS in cells in absence of CPT | DT40 Tdp1-/- hTDP1 cells, no CPT, ATP luminescence, 48 h | Potency, µM (titrated, usually from 46.2 µM), for inactives: at the highest dose activity change, negative = growth inhibition, actives largely listed as inhibitors | hit rate 15% among 420,000 | AID 686978, 2013; note: potency is the fitted concentration of half-maximal effect; % is set by controls: 0 for no effect and ±100 for the full control effect; nearly all actives have a fitted effect of over 55% in size
#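 Chicken DT40 Tdp1-/- cells complemented with human TDP1, screened without camptothecin (DMSO vehicle only), 400 cells/well. Compounds pin-transferred, cells incubated at 37 °C for at least 48 hr. Growth read as ATP-dependent luminescence (CellTiter-Glo, 30 min at RT).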
# DRD3 antagonist – antagonists of human D3 dopamine receptor. D3R cells, DiscoveRx beta-arrestin luminescence, antagonist mode; hits give low values. hit rate 2.5% among 360,000. P35462. max response, negative = inhibition, %; in the data active = max response below about -50%; inconclusive = no clear call, values can overlap the other calls; note: % is set by controls: 0 for no effect and ±100 for the full control effect
#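 Cells expressing the human receptor were seeded at 1500 cells/well, incubated overnight at 37 degrees C in 5% CO2, then exposed to library compounds with dopamine controls for 90 minutes at 37 degrees C before luminescent detection.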
# DT40 TDP1 CPT – growth inhibition of DT40 Tdp1-/-;hTDP1 cells with camptothecin (screen for TDP1 inhibitors). chicken DT40 Tdp1-/-;hTDP1 cells + 20 nM CPT, ATP luminescence, 48 h. Potency, µM (top dose mostly 46.2 µM), for inactives: at the highest dose activity change, negative = growth inhibition, usual class: inhibitors. hit rate 12% among 420,000; note: potency is the fitted concentration of half-maximal effect; % is set by controls: 0 for no effect and ±100 for the full control effect; nearly all actives have a fitted effect of over 55% in size
#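 Chicken DT40 Tdp1-/- cells complemented with human TDP1, 400 cells/well, exposed to compounds plus 20 nM camptothecin for at least 48 h at 37 C; viability read as ATP content by CellTiter-Glo luminescence.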
# An asterisk follows results filed as active; ? = inconclusive; · = no result shown; [ ] = dose if it differs, or a comment. In the library only some 21% were active in any assay of this set; here they are far more common. Unless noted, calls come from the whole dose curve; as a rule, active = well fitted inhibition curve with a large enough effect; inconclusive = small, poorly fitted or top-dose-only effect; inactive = flat fitted curve, though single readings scatter.
SMILES,DRD3 agonist,ClpP mod,IL-1B inflam inh,TDP1 cell noCPT,DRD3 antagonist,DT40 TDP1 CPT
COc1cccc(CNc2ncnc3onc(C)c23)c1,-3.7,-4.1%,·,9.2µM*,·,13µM*
CC(OC(=O)c1ccc2ncsc2c1)C(=O)NC1CCCCC1C (stereo not given),-7.3,-2.5%,11.3,?,12.3,-11.9%
CCCCCCCCN1C(=O)[C@H](CC(=O)NCc2ccc(C)o2)C[C@@]2(C(=O)OCC)CCC=C12,8.3,1.1%,·,16.4µM*,3.1,?
CC(C)CN1CCC2(CC1)CCN(C(=O)c1ccco1)CC2,·,·,·,-15.8%,·,4.3%
C=C1C[C@@]23CC4C5[C@@]6(C)C[C@H](O)C[C@@]57C2[C@H](O)[C@@H]1[C@H](O)[C@H]3[C@H]7N4C6,·,·,·,-8.6%[9.04 µM],·,-14.4%[9.04 µM]
CCOC(=O)C=C(C(=O)OCC)C(=O)OCC,1.9,2.2%,6.5,4.61µM*,11.1,4.61µM*
COc1ccc(NC(=O)CSCC(=O)Nc2cccc3ncccc23)cc1,-24.7,1.3%,16.6,-16.7%,-10.5,-22.5%
CCc1ccc(S(=O)(=O)N(C(=O)Oc2ccccc2)c2ccc3oc(C)c(C(=O)OC)c3c2)cc1,-0.7,-3.3%,·,2.91µM*,·,3.66µM*
ON=C1c2cc(OCCN3CCCCC3)ccc2-c2ccc(OCCN3CCCCC3)cc21,-26.3,-0.3%,-97.2*,8.2µM*,?,7.31µM*
Cc1ccc(NC(=O)c2cc(NC(=O)c3ccco3)ccc2N2CCOCC2)cc1,-2.6,-2.7%,-25.9,16.4µM*,16.9,?
CC[C@H](C)[C@@H](CO)NC(=O)[C@H]1O[C@@H](n2ccc(=O)[nH]c2=O)[C@H](O)[C@@H]1O,-14.5,2.1%,39.8,-11.4%,-105.2*,-2.3%
CCN(C(=O)COC(=O)/C=C/c1ccc(Cl)c(Cl)c1)c1c(N)n(Cc2ccccc2)c(=O)[nH]c1=O,-0.3,-3.8%,16.5,2.06µM*,14.7,3.66µM*
O=C1N/C(=N\N=C\c2cccs2)SC1Cc1ccc(Cl)c(Cl)c1 (stereo not given),5.3,2.1%,3.7,?,6.4,-21.9%
COc1cccc(CC(CC(=O)O)C(=O)Nc2cc(C)ccc2C)c1 (stereo not given),-3.7,1.5%,4.3,-14.9%,12.3,-3.5%
Cc1cccc(NC(=O)c2cccc(NC(=O)c3ccco3)c2)c1,-12.3,·,-27.2,-13.0%,?,-25.4%
O=C(Cn1c(=O)c2cccn2c2cccnc21)NCc1cccc(F)c1,6.8,-29.5%,·,-29.4%,·,-24.6%
CC(=O)Nc1cc(-c2ccc(C(=O)N3CCOCC3)cc2)cn2c(-c3ccc(C(C)=O)cc3)cnc12,4.4,-27.2%,-19.1,11.6µM*,16.6,25.9µM*
Cc1ccc(C(C)C)c(OCC(O)CNC2CCCC2)c1 (stereo not given),-0.8,0.2%,-51.2*,16.4µM*,-5.0,23.1µM*
CCOCCCNS(=O)(=O)c1ccc(NC(=O)N2c3ccccc3Sc3ccccc32)cc1,0.1,-1.5%,?,?,10.7,23.1µM*
CCC(=O)Nc1ccc(C(=O)COC(=O)Cc2ccsc2)cc1,-2.3,-4.0%,3.1,0.1%,0.2,-15.8%
CC(C)(C)OC(=O)NCCCCCc1nnc(SCc2ccccc2F)o1,1.4,0.4%,-51.4*,?,13.2,?
COC(=O)N1CCC[C@@]2(CCN(c3ncccn3)C2)C1,·,·,·,-5.8%,·,-1.4%
CC12CCC(c3c(C(=O)O)nn(-c4ccccc4)c31)C2(C)C (stereo not given),-1.6,-2.2%,-3.6,3.1%,-16.3,-0.3%
COC(=O)c1ccc(N2CCN(S(=O)(=O)c3ccc(C)cc3)CC2)c([N+](=O)[O-])c1,2.4,-3.9%,7.9,20.6µM*,12.4,18.4µM*
CCOc1ccc2nc(N3CCC(C(=O)N4CCN(c5ccccn5)CC4)CC3)sc2c1,0.0,?,-6.6,6.51µM*,4.0,5.8µM*
SMILES,DRD3 agonist,ClpP mod,IL-1B inflam inh,TDP1 cell noCPT,DRD3 antagonist,DT40 TDP1 CPT
CC(C)C[C@H]1CN([C@@H](CC(C)C)CN2CCCC2CN2C(=S)NC[C@@H]2Cc2ccccc2)C(=S)N1CC1CCCCC1 (stereo not given in full),-15.2,1.4%,-7.3,?,-111.9*,16.4µM*
CCOc1ccccc1CN1CCNC(=O)C1CC(=O)NCCN1CCOC1=O (stereo not given),4.4,-2.2%,0.0,23.8%,5.8,-9.0%
CC(=O)NCC(=O)NCC1Cc2cc(C)cc(-c3ccccn3)c2O1 (stereo not given),·,·,·,2.1%,·,6.0%[9.04 µM]
CC1CCc2c(sc(NC(=O)/C=C/c3cccs3)c2C(=O)O)C1 (stereo not given),-6.7,1.7%,?,-7.7%,-3.0,-25.1%
Cc1ccc(CN(C)C(=O)CN2C(=O)NC3(CCCc4ccccc43)C2=O)c(C)c1 (stereo not given),-1.3,-0.6%,-13.8,20.6µM*,1.2,?
O=C1c2ccccc2NC(c2cccc([N+](=O)[O-])c2)N1CCc1ccccc1 (stereo not given),2.7,·,-82.5*,?,-4.8,-22.0%
Cc1cc(/C=C2\NC(=S)N(C)C2=O)ccc1N1CCCC1,0.3,·,-8.1,?,14.8,?
CSCC[C@H](NC(=O)[C@H](Cc1ccc(OS(=O)(=O)O)cc1)NC(=O)[C@@H](N)CC(=O)O)C(=O)NCC(=O)N[C@@H](Cc1c[nH]c2ccccc12)C(=O)N[C@@H](CCSC)C(=O)N[C@@H](CC(=O)O)C(=O)N[C@@H](Cc1ccccc1)C(N)=O,1.1,·,·,-26.6%,·,6.3%
Cc1ccc(N2CCN(/N=C/C3=C(N4CCOCC4)C(=C\c4ccccc4)/CC3)CC2)cc1,0.5,-1.3%,0.1,7.8%,12.5,-16.3%
COc1ccc(C(=O)C2CCCN(C(=O)c3ccoc3C)C2)cc1F (stereo not given),1.9,·,19.1,?,-17.5,?
Cc1ccc(C2(c3ccccc3)NC(=O)N(CC(=O)NC3(C#N)CCCC3)C2=O)cc1C (stereo not given),-2.5,1.4%,-5.0,-5.3%,-27.7,-9.5%
Cc1nc(-c2ccc(F)cc2)c(CC(=O)N(C)CC(=O)Nc2ccc(Cl)c(C(F)(F)F)c2)s1,-13.3,-13.5%,-20.1,?,-2.2,?
COc1cc(/C=C/CNC[C@H]2O[C@@H](n3cnc4c(=O)[nH]c(N)nc43)[C@H](O)[C@@H]2O)ccc1O,10.7,-1.8%,0.0,?,5.4,-6.4%
Cc1ccsc1C(=O)N1CCC1(C)C(=O)NCc1cccc2ccccc12 (stereo not given),-2.9,2.8%,-14.9,?,-10.8,?
COC(=O)c1ccc(NC(=O)c2ccccc2N(C)S(=O)(=O)c2ccccc2)cc1,-4.3,-1.4%,-19.3,20.6µM*,-10.6,?
Cc1cnc(NC(=O)Nc2ccc(OCc3ccccc3)cc2)c(Br)c1,-2.6,·,-5.3,16.4µM*,-1.1,?
O=C(Nc1cccc(-c2csc(Nc3ccc(Cl)cc3)n2)c1)c1ccccc1,0.0,-2.2%,-58.7*,16.4µM*,0.0,8.2µM*
O=C(O)c1ccccc1SCc1nc2ccccn2c1Br,-1.4,-7.8%,4.8,-2.0%,-10.7,4.4%
CCN1CCN(CCCNC(=O)c2cnn(-c3ccccc3)c2C2CCN(C(=O)OC(C)(C)C)CC2)CC1,-11.4,-1.4%,·,0.5%,·,-9.9%
Cc1cc(C(=O)N/N=C/c2cc(Cl)cc([N+](=O)[O-])c2O)n[nH]1,1.1,·,18.2,-8.8%,-1.0,14.2%
